Assay results from PubChem BioAssay (Tox21).
Inconclusive results are not listed. Active and inactive are the calls of the source. Unless noted, calls come from the whole dose curve.

Assays:
[1] = qHTS assay to identify small molecule agonists of the vitamin D receptor (VDR) signaling pathway - cell viability counter screen (AID 743224; active = well fitted curve in the direction sought with a large enough effect in the repeat runs; an effect the other way counts as inactive or inconclusive; note: series mostly up to about 63 µM; % is set by controls: 0 for no effect and ±100 for the full control effect; nearly all actives have a fitted effect of over 50% in size)
Outline: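 VDR-bla cells, 4 h after plating, exposed to compounds for 16 h at 37C; viability then read in the same wells as CellTiter-Glo luminescence after 30 min at room temperature, following the bla FRET read.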

[2] = qHTS assay to identify small molecule antagonists of the vitamin D receptor (VDR) signaling pathway - cell viability counter screen (AID 743225; active = well fitted curve in the direction sought with a large enough effect in the repeat runs; an effect the other way counts as inactive or inconclusive; note: % is set by controls: 0 for no effect and ±100 for the full control effect; nearly all actives have a fitted effect of over 50% in size)
Outline: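 Compounds were pinned onto VDR-bla HEK 293T cells together with 1-alpha,25-dihydroxyvitamin D3 at 3 nM final. After 16 h at 37C and 5% CO2 plus the reporter readout, cell viability was measured by CellTiter-Glo luminescence (30 min, room temperature).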

[3] = qHTS assay to identify small molecule agonists of the NFkB signaling pathway (AID 1159509; active = well fitted curve in the direction sought with a large enough effect in the signal ratio in the repeat runs, not every such curve was filed as active; the % refers to the signal ratio; note: series mostly up to about 61 µM; % is set by controls: 0 for no effect and ±100 for the full control effect)
Outline: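 NFkB-bla ME-180 cells with a beta-lactamase reporter under an NF-kB response element were plated overnight, treated with compounds in DMSO for 5 hr at 37 C, then loaded with FRET substrate for 1.5 hr at room temperature.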

[4] = qHTS assay to identify small molecule agonists of the endoplasmic reticulum stress response signaling pathway (AID 1159516; active = well fitted activation curve with a large enough effect in the signal ratio in the repeat runs, not every such curve was filed as active; the % refers to the signal ratio; note: % is set by controls: 0 for no effect and ±100 for the full control effect)
Outline: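 CellSensor ESRE-bla HeLa cells, 1,500 per well, plated overnight, then exposed to compounds for 5 hr at 37 C. Beta-lactamase reporter read with LiveBLAzer B/G FRET substrate after 2 hr at room temperature, 405 nm excitation, 460 and 530 nm emission.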

[5] = qHTS assay to identify small molecule antagonists of the retinoid-related orphan receptor gamma (ROR-gamma) signaling pathway - cell viability counter screen (AID 1159520; active = well fitted curve in the direction sought with a large enough effect in the repeat runs; an effect the other way counts as inactive or inconclusive; note: % is set by controls: 0 for no effect and ±100 for the full control effect; nearly all actives have a fitted effect of over 50% in size)
Outline: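 Cytotoxicity was read from cellular ATP (CellTiter-Glo luminescence) after 16 hr at 37 C with 1 uM doxycycline induction. The inducer was added 2 hr after compound transfer to Tet-on ROR gamma CHO cells.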

[6] = target: Nuclear receptor ROR-gamma (Homo sapiens) (UniProt P51449); assay: qHTS assay to identify small molecule antagonists of the retinoid-related orphan receptor gamma (ROR-gamma) signaling pathway (AID 1159521; active = well fitted curve in the direction sought with a large enough effect in the repeat runs; an effect the other way counts as inactive or inconclusive;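 note: CHO cells with doxycycline inducible ROR-gamma driving an RORE luciferase reporter; top concentration of the series differs between compounds; % is set by controls: 0 for no effect and ±100 for the full control effect; nearly all actives have a fitted effect of over 50% in size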)
Outline: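 Test compounds were applied to Tet-on RORγ CHO cells 2 h ahead of doxycycline hyclate (1 uM final). Luciferase reporter activity was quantified by luminescence after 16 h at 37 C and 5% CO2.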

[7] = qHTS assay to identify small molecule agonists of the AP-1 signaling pathway - cell viability counter screen (AID 1159525); note: nearly all actives have a fitted effect of over 55% in size
Outline: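 Luminescent ATP readout (Cell Titer Glo, 30 min RT), normalised to DMSO and tetra n-octyl ammonium bromide controls. Cells were ME-180 AP-1-bla in 0.5% dialyzed FBS Opti-MEM, with a 5 h, 37 °C compound exposure.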

[8] = qHTS assay to identify small molecule agonists of the AP-1 signaling pathway (AID 1159526); note: % is set by controls: 0 for no effect and ±100 for the full control effect
[9] = qHTS assay to identify small molecule agonists of the NFkB signaling pathway - cell viability counter screen (AID 1159515); note: series mostly up to about 61 µM; % is set by controls: 0 for no effect and ±100 for the full control effect; nearly all actives have a fitted effect of over 55% in size
Outline: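 NFkB-bla ME-180 cells, 2,000/well, plated overnight at 37 C; compound added for 5 hr at 37 C. Viability read in the same wells as the bla reporter, by CellTiter-Glo luminescence after 30 min at room temperature.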

[10] = qHTS assay to identify small molecule agonists of the endoplasmic reticulum stress response signaling pathway - cell viability counter screen (AID 1159517)
Outline: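 Cells, HeLa ESRE-bla; density, 1,500/well; dosing, 5 hr at 37 C, 5% CO2; readout, CellTiter-Glo luminescence after 30 min RT.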

CCCOc1nn(C(=O)NS(=O)(=O)c2ccccc2C(=O)OC)c(=O)n1C
inactive: Potency [1] | Potency [2] | outcome [3] | outcome [4] | Potency [5] | Potency [6] | Potency [7] | outcome [8]

CC1N=C(N)OC1c1ccccc1 (stereo not given)
inactive: Potency [1] | Potency [2] | outcome [9] | outcome [4] | Potency [10] | Potency [5] | Potency [6] | Potency [7] | outcome [8]

CON(C)C(=O)Nc1ccc(Br)c(Cl)c1
inactive: Potency [1] | outcome [9] | outcome [4] | Potency [10] | Potency [5] | Potency [6] | Potency [7] | outcome [8]

O=S1(=O)OCCO1
inactive: Potency [2] | outcome [3] | outcome [4] | Potency [10] | Potency [5] | Potency [6] | Potency [7] | outcome [8]

O=c1[nH]c2ccccc2n1C1CCNCC1
inactive: Potency [1] | Potency [2] | outcome [3] | outcome [4] | Potency [10] | Potency [5] | Potency [6] | Potency [7] | outcome [8]

Clc1ccc(C(Cl)(Cl)Cl)cn1
inactive: Potency [1] | Potency [2] | outcome [3] | outcome [4] | Potency [10] | Potency [6] | Potency [7] | outcome [8]

CCCCCCCCBr
inactive: Potency [1] | Potency [2] | outcome [3] | outcome [4] | Potency [5] | Potency [6] | Potency [7] | outcome [8]

Oc1ccc(Cc2ccc(O)cc2)cc1
inactive: Potency [2] | outcome [3] | outcome [4] | Potency [10] | Potency [6] | Potency [7] | outcome [8]

COC1=CC(=O)O[C@@H](/C=C/c2ccccc2)C1
inactive: Potency [1] | Potency [2] | outcome [3] | outcome [4] | Potency [10] | Potency [5] | Potency [6] | Potency [7] | outcome [8]

CCOC1Oc2ccc(OS(C)(=O)=O)cc2C1(C)C (stereo not given)
inactive: Potency [1] | Potency [2] | outcome [3] | outcome [4] | Potency [10] | Potency [5] | Potency [6] | Potency [7] | outcome [8]

CC[C@H](N)c1ccccc1
inactive: Potency [1] | Potency [2] | outcome [9] | outcome [4] | Potency [10] | Potency [5] | Potency [6] | Potency [7] | outcome [8]

CCOC(=O)N(C)N=O
inactive: Potency [1] | Potency [2] | outcome [9] | outcome [4] | Potency [10] | Potency [6] | Potency [7] | outcome [8]

Cn1c(CCCC(=O)O)nc2cc(N(CCCl)CCCl)ccc21
inactive: Potency [2] | outcome [9] | outcome [4] | Potency [10] | Potency [6] | Potency [7] | outcome [8]

C[C@H](CN1CCOCC1)C(C(=O)N1CCCC1)(c1ccccc1)c1ccccc1
inactive: Potency [1] | Potency [2] | outcome [4] | Potency [10] | Potency [5] | Potency [6] | Potency [7] | outcome [8]

CCC(C)C(C)(COC(N)=O)COC(N)=O (stereo not given)
inactive: Potency [2] | outcome [4] | Potency [10] | Potency [5] | Potency [6] | Potency [7] | outcome [8]

CCCCCCC1CCOC1=O (stereo not given)
inactive: Potency [1] | Potency [2] | outcome [9] | outcome [4] | Potency [10] | Potency [5] | Potency [6] | Potency [7] | outcome [8]

CC(C)NCC(O)c1ccc([N+](=O)[O-])cc1 (stereo not given)
inactive: Potency [2] | outcome [9] | outcome [4] | Potency [10] | Potency [5] | Potency [6] | Potency [7] | outcome [8]

CC(C)(O)C(Cl)(Cl)Cl
inactive: Potency [2] | outcome [9] | outcome [4] | Potency [10] | Potency [5] | Potency [6] | Potency [7] | outcome [8]

C/C=C/CC#N
inactive: Potency [1] | Potency [2] | outcome [9] | outcome [4] | Potency [10] | Potency [6] | Potency [7] | outcome [8]

C=CC(=O)OCCN(C)C
inactive: Potency [1] | Potency [2] | outcome [9] | outcome [4] | Potency [10] | Potency [5] | Potency [6] | Potency [7] | outcome [8]

C=C1CC[C@@]2(O)[C@H]3Cc4ccc(O)c5c4[C@@]2(CCN3CC2CC2)[C@H]1O5
inactive: Potency [1] | Potency [2] | outcome [9] | outcome [4] | Potency [10] | Potency [5] | Potency [6] | Potency [7] | outcome [8]

N[C@@H](Cc1ccc(Oc2cc(I)c(O)c(I)c2)c(I)c1)C(=O)O
inactive: Potency [1] | Potency [2] | outcome [9] | outcome [4] | Potency [10] | Potency [5] | Potency [6] | Potency [7] | outcome [8]

Cc1ccc2c(c1)C1CN(C)CCC1N2 (stereo not given)
inactive: Potency [2] | outcome [9] | outcome [4] | Potency [10] | activity, negative = cytotoxicity [5] 3.75% [at 19 µM] | activity change, negative = inhibition [6] 3.88% [at 19 µM] | viability change, negative = cytotoxic [7] 5.2% [at 15.8 µM] | activation [8] 8.05% [at 15.8 µM]

CC(C)(C1CCC(O)CC1)C1CCC(O)CC1 (stereo not given)
inactive: Potency [1] | Potency [2] | outcome [4] | Potency [6] | Potency [7] | outcome [8]

CCC1(c2ccccc2)C(=O)N(COC)C(=O)N(COC)C1=O
inactive: Potency [1] | Potency [2] | outcome [9] | outcome [4] | Potency [10] | Potency [5] | Potency [6] | Potency [7] | outcome [8]

O=C/C=C/c1ccco1
inactive: Potency [2] | outcome [9] | outcome [4] | Potency [5] | Potency [6] | Potency [7] | outcome [8]

COC[C@@H](NC(C)=O)C(=O)NCc1ccccc1
inactive: Potency [1] | Potency [2] | outcome [9] | outcome [4] | Potency [10] | Potency [5] | Potency [6] | Potency [7] | outcome [8]

CS(=O)(=O)c1ccc(C(=O)C2C(=O)CCCC2=O)c(Cl)c1COCC(F)(F)F
inactive: Potency [1] | Potency [2] | outcome [9] | outcome [4] | Potency [10] | Potency [5] | Potency [6] | Potency [7] | outcome [8]

C=CC=O
inactive: Potency [2] | outcome [9] | outcome [4] | Potency [10] | Potency [5] | Potency [6] | Potency [7] | outcome [8]

O=c1[nH]c2ccccc2o1
inactive: Potency [1] | Potency [2] | outcome [9] | outcome [4] | Potency [10] | Potency [5] | Potency [6] | Potency [7] | outcome [8]

NC(=O)CS(=O)C(c1ccccc1)c1ccccc1 (stereo not given)
inactive: Potency [1] | Potency [2] | outcome [9] | outcome [4] | Potency [5] | Potency [6] | Potency [7] | outcome [8]

CCC(=O)c1ccc(Cl)cc1
inactive: Potency [2] | outcome [9] | outcome [4] | Potency [10] | Potency [6] | Potency [7] | outcome [8]

C[C@@H](N)[C@@H](O)c1ccccc1
inactive: Potency [2] | outcome [9] | outcome [4] | Potency [10] | Potency [5] | Potency [6] | Potency [7] | outcome [8]

O=C(Cl)C(Cl)(Cl)Cl
inactive: outcome [9] | outcome [4] | Potency [10] | Potency [6] | Potency [7] | outcome [8]

c1cncc([C@@H]2CCCCN2)c1
inactive: Potency [1] | Potency [2] | outcome [9] | outcome [4] | Potency [10] | Potency [5] | Potency [6] | Potency [7] | outcome [8]

CCC(=O)OC1(c2ccccc2)CCN(C)CC1
inactive: Potency [1] | Potency [2] | outcome [9] | outcome [4] | Potency [5] | Potency [6] | Potency [7] | outcome [8]

CCOP(=O)(CN(CCO)CCO)OCC
inactive: Potency [1] | Potency [2] | outcome [9] | outcome [4] | Potency [10] | Potency [6] | Potency [7] | outcome [8]

CC#Cc1cc(C)nc(Nc2ccccc2)n1
inactive: Potency [1] | Potency [2] | outcome [9] | outcome [4] | Potency [10] | Potency [5] | Potency [6] | Potency [7] | outcome [8]

CCN(CC)CCOC(=O)C(O)(c1ccccc1)c1ccccc1
inactive: Potency [1] | Potency [2] | outcome [9] | outcome [4] | Potency [10] | Potency [6] | Potency [7] | outcome [8]

ClCCCCCCCl
inactive: Potency [1] | Potency [2] | outcome [9] | outcome [4] | Potency [10] | Potency [5] | Potency [6] | Potency [7] | outcome [8]

COC(=O)c1ccccc1CS(=O)(=O)NC(=O)Nc1nc(OC)cc(OC)n1
inactive: Potency [1] | outcome [4] | Potency [10] | Potency [6] | Potency [7] | outcome [8]

CCCN1CCC[C@@H]2Cc3[nH]ncc3C[C@H]21
inactive: Potency [1] | Potency [2] | outcome [9] | outcome [4] | Potency [10] | Potency [5] | Potency [6] | Potency [7] | outcome [8]

Cc1ccc(S(=O)(=O)N[C@@H](CCCCN)C(=O)CCl)cc1
inactive: Potency [1] | Potency [2] | outcome [4] | Potency [10] | Potency [5] | Potency [6] | Potency [7] | outcome [8]

COc1ccccc1OC
inactive: Potency [1] | Potency [2] | outcome [9] | outcome [4] | Potency [10] | Potency [5] | Potency [6] | Potency [7] | outcome [8]

CCOC(=O)C(Cl)Cc1cc(-n2nc(C)n(C(F)F)c2=O)c(F)cc1Cl (stereo not given)
inactive: Potency [1] | Potency [2] | outcome [4] | Potency [10] | Potency [5] | Potency [6] | Potency [7] | outcome [8]

CC[C@@H](CO)NC(=O)[C@@H]1C=C2c3cccc4[nH]cc(c34)C[C@H]2N(C)C1
inactive: Potency [2] | outcome [9] | outcome [4] | Potency [10] | Potency [5] | Potency [6] | Potency [7] | outcome [8]
